# Reference: article PMC7826789 (International Journal of Molecular Sciences, 2021)
# Tests used:
# Settings in all cases: Compound Concentration (nM):1000
# ERK4 = test system: T1, ERK4
# T1 construct: gene MAPK4
# ERK5 = test system: T2, ERK5
# T2 construct: gene MAPK7
# ERK8 = test system: T3, ERK8
# T3 construct: gene MAPK15
# ERN1 = test system: ERN1
# FAK = test system: T4, FAK
# T4 construct: gene PTK2
# FER = test system: FER
# FES = test system: FES
# FGFR1 = test system: FGFR1
# FGFR2 = test system: FGFR2
# FGFR3(G697C) = test system: FGFR3(G697C)
# 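Note: KINOMEscan scanMAX binding as percent activity remaining versus control; lower means stronger binding.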
Compound,Percent Control (ERK4),Percent Control (ERK5),Percent Control (ERK8),Percent Control (ERN1),Percent Control (FAK),Percent Control (FER),Percent Control (FES),Percent Control (FGFR1),Percent Control (FGFR2),Percent Control (FGFR3(G697C))
Cc1cc(O)cc(C)c1/C=C/c1cncc(C(N)=O)c1 [GW435821X],100%,100%,100%,82%,100%,98%,100%,92%,100%,100%
COc1cc(C=NNc2ncnc3c2cnn3-c2ccccc2)ccc1O [GW513184X],37%,100%,22%,100%,100%,100%,100%,100%,100%,100%
Cl.O=C(Nc1ccc(Oc2ccc3[nH]c(NC(=O)c4ccccc4)nc3c2)cc1)Nc1cc(C(F)(F)F)ccc1F [GW709042A],91%,94%,64%,100%,100%,77%,94%,76%,68%,100%
Cl.O=C(O[C@H]1CN[C@H](C#Cc2cc3ncnc(Nc4ccc5c(cnn5Cc5ccccc5)c4)c3s2)C1)N1CCOCC1 [GSK200398A],99%,89%,90%,88%,96%,94%,95%,100%,100%,86%
CC(C)COC(=O)c1ccc2c(c1)/C(=C/Nc1ccc(S(N)(=O)=O)cc1)C(=O)N2 [GW416981X],100%,100%,1.8%,100%,100%,100%,100%,100%,100%,100%
CCc1ccc(Oc2nccc(-c3c(-c4ccc(F)cc4)ncn3C3CCNCC3)n2)cc1 [SB-242719],100%,100%,100%,75%,100%,67%,97%,100%,100%,91%
COc1ccc(COc2ccc(Cc3cnc(N)nc3N)cc2OC)cc1 [GW632580X],100%,100%,100%,88%,100%,81%,82%,67%,99%,89%
CCn1c(-c2nonc2N)nc2c(C#CC(C)(C)O)nc(OCCNC)cc21.Cl [GSK949675],100%,100%,100%,100%,100%,100%,100%,100%,100%,100%
CC1=C(C(=O)Nc2ccc3[nH]ncc3c2)C(c2ccc3ccccc3c2)CC(=O)N1 (stereo not shown) [GSK270822A],100%,100%,100%,78%,100%,77%,84%,72%,66%,78%
CN1CCN(C(=O)c2ccc(NC(=O)Nc3ccc(N(C)c4ccnc(Nc5ccc(CS(C)(=O)=O)cc5)n4)cc3)cc2)CC1.Cl [GW830263A],100%,100%,25%,25%,36%,46%,67%,100%,99%,100%
Cl.O=S1CCN(Cc2ccc(-c3ccc4ncnc(Nc5ccc(OCc6ccccc6)c(F)c5)c4c3)o2)CC1 [GW576924A],100%,100%,100%,100%,100%,100%,100%,100%,100%,100%
CN(C)c1cc2c(Nc3ccc4c(cnn4Cc4ccccc4)c3)ncnc2cn1 [GW282974X],100%,100%,87%,52%,85%,100%,81%,97%,97%,93%
COc1cc2ncnc(Nc3ccc4c(cnn4Cc4ccccc4)c3)c2cc1OC.Cl [GW282449A],100%,100%,100%,96%,100%,100%,100%,100%,100%,100%
COc1cc(/C=N/Nc2ncnc3[nH]ncc23)ccc1O [GW578748X],72%,100%,93%,53%,100%,100%,100%,81%,100%,88%
NS(=O)(=O)c1ccc(Nc2ncc(-c3ccccc3)o2)cc1 [GW572399X],100%,100%,28%,100%,100%,100%,100%,100%,100%,100%
CCS(=O)(=O)c1ccc(OC)c(Nc2ncc(-c3cccc(OC)c3)o2)c1 [GW580509X],100%,100%,100%,76%,100%,100%,100%,39%,58%,31%
Nc1ncnc2occ(-c3ccc(NC(=O)Nc4cc(C(F)(F)F)ccc4F)cc3)c12 [GW770249X],100%,100%,2.4%,88%,9.7%,87%,100%,32%,31%,78%
COc1cccc(-c2c[nH]c3c(N/N=C/c4ccncc4)ncnc23)c1 [GW814408X],8.3%,100%,2%,100%,100%,100%,100%,100%,100%,100%
NS(=O)(=O)c1ccc(N/N=C2\C(=O)Nc3ccc(Cl)cc32)cc1 [GW280670X],100%,100%,59%,100%,100%,90%,100%,100%,100%,100%
Cl.O=C(Nc1ccc(Oc2ccc3[nH]c(NC(=O)c4ccco4)nc3c2)cc1)Nc1cc(C(F)(F)F)ccc1F [GW683134A],100%,100%,34%,89%,100%,92%,100%,64%,36%,69%

Compound,Percent Control (ERK4),Percent Control (ERK5),Percent Control (ERK8),Percent Control (ERN1),Percent Control (FAK),Percent Control (FER),Percent Control (FES),Percent Control (FGFR1),Percent Control (FGFR2),Percent Control (FGFR3(G697C))
O=C1Nc2ccc(C(=O)c3ccco3)cc2C1=Cc1cc(Cl)c(O)c(Cl)c1 [GW406108X],100%,100%,100%,66%,100%,100%,99%,100%,75%,100%
COc1ccc2c(-c3ccnc(Nc4cccc(OC(F)(F)F)c4)n3)cnn2n1 [GW810372X],100%,100%,3.6%,100%,100%,100%,100%,91%,100%,75%
NS(=O)(=O)c1ccc(N/N=C2\C(=O)Nc3ccc(C(=O)NCc4ccncc4)cc32)cc1 [GW300657X],100%,39%,4%,57%,86%,100%,100%,91%,80%,100%
COc1ccc2[nH]c3c4[nH]c5ccc(OC)cc5c4c4c(c3c2c1)C(=O)NC4=O [GW296115X],74%,69%,58%,93%,85%,58%,86%,100%,88%,100%
CC1=C(C(=O)Nc2ccc3[nH]ncc3c2)C(c2ccc(Cl)c(Cl)c2)CC(=O)N1 (stereo not shown) [GSK299115A],100%,100%,90%,80%,100%,97%,96%,90%,73%,94%
COC(=O)Nc1nc2ccc(Oc3ccc(NC(=O)Nc4cc(C(F)(F)F)ccc4F)cc3)cc2s1.Cl [GW693917A],95%,100%,8.5%,56%,92%,100%,88%,51%,30%,59%
COc1cccc(-n2ncc3c(N/N=C/c4ccncc4)ncnc32)c1 [GW784752X],58%,100%,17%,72%,100%,100%,100%,87%,100%,92%
COc1cc(N2CCN(C(C)C)CC2)ccc1Nc1nc(Nc2ccc(F)cc2C(=O)NC[C@@H](O)CO)c2cc[nH]c2n1 [GSK1392956A],100%,99%,100%,43%,4.5%,43%,58%,100%,97%,98%
COc1cc(C)c(N(C)C(=O)CN(C)C)cc1Nc1nc(Nc2cccc(F)c2C(N)=O)c2cc[nH]c2n1 [GSK2219385],92%,100%,95%,100%,100%,91%,97%,100%,82%,88%
NS(=O)(=O)c1ccc(N/N=C2\C(=O)Nc3ccc(C(=O)NCCc4c[nH]cn4)cc32)cc1 [GW300660X],100%,100%,18%,82%,100%,100%,100%,100%,100%,100%
C[C@@H](Oc1cc(-n2cnc3ccc(OC4CCN(C)CC4)cc32)sc1C(N)=O)c1ccccc1Cl [GSK579289A],98%,96%,100%,55%,50%,100%,85%,67%,89%,61%
CN(C)CCNC(=O)Nc1ccc(N(C)c2ccnc(Nc3ccc(CS(C)(=O)=O)cc3)n2)cc1.Cl [GW830900A],93%,100%,78%,72%,49%,100%,100%,100%,94%,100%
COc1ccccc1-c1cc(/C=C2\C(=O)Nc3ncc(Br)cc32)cc(Br)c1O [GW442130X],100%,100%,100%,100%,97%,100%,100%,100%,100%,100%
O=C(Nc1n[nH]c2nc(-c3ccc(O)cc3)c(Br)cc12)C1CC1 [SB-725317],100%,2.4%,27%,93%,100%,100%,100%,100%,100%,100%
CCS(=O)(=O)c1ccc(OC)c(Nc2ncc(-c3cccc(F)c3)o2)c1 [GW621970X],100%,100%,100%,100%,100%,100%,100%,25%,22%,7.2%
NS(=O)(=O)c1ccc(N/N=C2\C(=O)Nc3ccc(-c4cnco4)cc32)cc1 [GW276655],100%,98%,23%,89%,68%,91%,86%,85%,100%,78%
C/C(Nc1ccc(S(N)(=O)=O)cc1)=C1/C(=O)Nc2ccccc21 [GW335962X],100%,100%,100%,88%,93%,88%,84%,86%,93%,100%
COc1cc2ncn(-c3cc(O[C@H](C)c4ccccc4Cl)c(C(N)=O)s3)c2cc1OC [GSK237701A],100%,100%,84%,88%,100%,100%,95%,65%,58%,63%
COc1ccc2cc(-c3c(-c4ccncc4)nc(-c4ccc(S(C)(=O)=O)cc4C)n3C)ccc2c1 [SB-633825],74%,89%,100%,74%,85%,77%,81%,73%,73%,86%
Cl.c1ccc(Cc2nc3ccc(Nc4ncnc5ccccc45)cc3[nH]2)cc1 [GR269666A],100%,100%,92%,93%,100%,88%,100%,100%,100%,100%
